{
  "source": "paper PMC7826789",
  "about": "(International Journal of Molecular Sciences, 2021)",
  "data": [
    {"smiles": "COc1cc(N2CCN(C)CC2)ccc1Nc1ncc2c(n1)N(C)c1ccccc1C(=O)N2", "note": "[XMD8-87]", "values": [
      {"measurement": "Kinases covered", "setting": "PTK6", "value": "PTK6"}
    ]},
    {"smiles": "CCCc1cc(N2CCCN(C)CC2)nc2sc3c(N)ncnc3c12", "note": "[BI00604564]", "values": [
      {"measurement": "Kinases covered", "setting": "RIOK2", "value": "RIOK2"}
    ]},
    {"smiles": "Cc1cc(NC(=O)c2cccc(NC(=O)/C=C/CN(C)C)c2)ccc1Nc1nccc(-c2cccnc2)n1", "note": "[JNK-IN-7]", "values": [
      {"measurement": "Kinases covered", "setting": "RIOK2", "value": "RIOK2"}
    ]},
    {"smiles": "CC1=C(C(=O)Nc2ccc3[nH]ncc3c2)C(c2ccc(Cl)c(Cl)c2)CC(=O)N1", "note": "(stereo not shown) [GSK299115A]", "values": [
      {"measurement": "Kinases covered", "setting": "ROCK1", "value": "ROCK1"}
    ]},
    {"smiles": "CCn1c(-c2nonc2N)nc2cncc(C(=O)N3CC[C@H](N)C3)c21.Cl", "note": "[SB-772077-B]", "values": [
      {"measurement": "Kinases covered", "setting": "ROCK2", "value": "ROCK2"}
    ]},
    {"smiles": "CCn1c(-c2nonc2N)nc2cncc(CNC3CCNCC3)c21", "note": "[SB-747651A]", "values": [
      {"measurement": "Kinases covered", "setting": "ROCK2", "value": "ROCK2"}
    ]},
    {"smiles": "COc1cc(Nc2cnc(C#N)c(O[C@H](C)CN(C)C)n2)ncc1-c1cnn(C)c1", "note": "[CCT244747]", "values": [
      {"measurement": "Kinases covered", "setting": "RPS6KA1", "value": "RPS6KA1"}
    ]}
  ]
}
